Screening data deposited in PubChem BioAssay by several laboratories.
INS promoter inh: inhibitors of insulin promoter-driven GFP, primary screen, imaging, TRM-6 cells (human fetal islet line), eGFP reporter, cell count; reporter expression induced with tamoxifen; inhibition, % at 2 µM; actives 0.9% (n = 130,000); AID 1273, 2008;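 active means inhibition above the mean plus 3 SD, with well images judged a real hit on visual review, cut at about 60% in these data, passing the limit was not always enough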
S1P4 antagonist: S1P4 receptor antagonists, primary screen, cell-based; Sphingosine 1-phosphate receptor 4 (Homo sapiens), O95977; S1P4-expressing cells, antagonist mode, reporter read-out; inhibition, % at 4.98 µM; actives 0.26% (n = 220,000); in the data active means inhibition above about 29%
Target sequence (O95977 whole entry, looked up): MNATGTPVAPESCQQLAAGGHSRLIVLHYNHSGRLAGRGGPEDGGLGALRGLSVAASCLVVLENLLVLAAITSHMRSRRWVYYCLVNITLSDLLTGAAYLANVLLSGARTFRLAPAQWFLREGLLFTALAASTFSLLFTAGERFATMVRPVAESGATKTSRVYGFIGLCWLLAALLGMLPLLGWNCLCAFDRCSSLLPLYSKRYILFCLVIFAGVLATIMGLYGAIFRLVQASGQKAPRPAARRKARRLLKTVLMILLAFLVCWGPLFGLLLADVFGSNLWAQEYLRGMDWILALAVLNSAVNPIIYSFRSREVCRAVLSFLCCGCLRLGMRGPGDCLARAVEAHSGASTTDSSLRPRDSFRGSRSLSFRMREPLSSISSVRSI
EP2 modulator: EP2 receptor modulators, cAMP readout, primary screen, cell-based, HTRF cAMP, PGE2 stimulation; Prostaglandin E2 receptor EP2 subtype (Homo sapiens), P43116; actives 0.83% (n = 260,000); AID 940, 2007; induction, % at 25 µM; EP2-expressing cells, cAMP HTRF FRET, PGE2 co-stimulation;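 active means compounds whose cAMP rise, as percent of the full-agonist control response, exceeds 60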;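 further: rat C6 glioma line stably carrying human EP2 under a CMV promoter; the protocol text gives 20 µM as final concentration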
S1P4 ag: S1P4 receptor agonists, primary screen, cell-based. activation, % at 4.98 µM. actives 0.35% (n = 220,000). S1P4-expressing cell line, agonist reporter assay; in the data active means activation above about 11%
S1P3 antag: S1P3 receptor antagonists, primary screen, cell-based. Sphingosine 1-phosphate receptor 3 (Homo sapiens), Q99500. CHO S1P3 NFAT-BLA reporter, FRET fluorescence, antagonist mode. inhibition, % at 4.98 µM. actives 0.27% (n = 170,000);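 active means inhibition above the plate cutoff, the mean inhibition of test wells on that plate plus 3 SD, cut at about 28% in these data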;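 further: cells challenged with S1P at its EC80 of 0.8 µM; blue over green emission ratio from cleaved BLA substrate after 4 h stimulation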
PGE2 EP2 inh: human EP2 receptor antagonists, primary screen, TR-FRET cAMP, C6 glioma cells | C6 glioma cells expressing human EP2; cells stimulated with saturating PGE2 | Prostaglandin E2 receptor EP2 subtype (Homo sapiens), P43116 | actives 0.52% (n = 260,000) | inhibition, % at 25 µM;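 active means percent inhibition above 40 after rounding to a whole number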;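 further: rat C6 glioma host cells with rolipram phosphodiesterase inhibitor present; the protocol text gives 20 µM as final concentration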
EP2 cAMP induct: cAMP induction in EP2, EP4, beta2-AR and parental cells, confirmation, counter-screen for EP2 modulator project, cell-based, five parallel assays, C6 glioma, HEK293 | shares compounds with EP2 modulator | cAMP HTRF induction; plus low (about EC15) PGE2 agonist | calls only at 20 µM (by protocol) | actives 47% (n = 1,300) | AID 1080, 2008;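 active means cAMP induction above 50% in the main assay while under 30% in all four parallel counter assays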;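 further: rat C6 glioma cells stably expressing human EP2 receptor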
Of the large screens only hits and unclear results are named; the others gave an inactive call (follow-up assays come after a bar, where shown); ! = a repeat was not active. The list is not random: actives were taken first. Their share in the collection is about 2.4%.

Cc1ccc(Oc2nc(-c3ccccc3)ncc2S(C)(=O)=O)cc1	EP2 modulator 75 (no result: S1P3 antag) | EP2 cAMP induct inactive
O=C(O)CCC(=O)c1cccc2ccccc12	none
CCCSc1ncc(CNC2(c3ccccc3F)CCCC2)cn1	none (no result: INS promoter inh, S1P4 antagonist, S1P4 ag, S1P3 antag)
Cc1nc(-c2ccccc2)c2ccccn12	none (no result: INS promoter inh, S1P4 antagonist, S1P4 ag, S1P3 antag)
C=CCn1c(=O)c2c3c(sc2n2c(Nc4ccc(OC)cc4)nnc12)CCCC3	EP2 modulator 75 | EP2 cAMP induct active
CCOP(=O)(OCC)c1nc(-c2ccc(Cl)cc2Cl)oc1N1CCCCC1	none (no result: INS promoter inh) | EP2 cAMP induct inactive
C/C=C/Cn1c(SCc2ccc(C)cc2)nc2c1c(=O)[nH]c(=O)n2C	EP2 modulator 86! | EP2 cAMP induct active
Cc1ccccc1CSCC(=O)Nc1ccccc1-c1ccccc1	EP2 modulator 81 | EP2 cAMP induct active
CC(C)CCn1c(O)c(N=NC(=O)c2ccco2)c2ccccc21	EP2 modulator 73 | EP2 cAMP induct inactive
Cc1sc(NC(=O)CSc2ncnc3scc(-c4ccccc4)c23)c(C#N)c1C	none (no result: INS promoter inh, S1P4 antagonist, S1P4 ag, S1P3 antag)
CCOC(=O)c1c(NC(=O)COC(=O)Cn2c(C)nc3ccccc32)sc2c1CCCC2	none | EP2 cAMP induct active
CCOc1ccccc1Cn1c(=O)oc2ccc(C)cc21	EP2 modulator 77 | EP2 cAMP induct active
COC(=O)c1cn(CC(=O)Nc2ccccc2F)c2ccccc12	none (no result: INS promoter inh, S1P4 antagonist, S1P4 ag, S1P3 antag)
CCOC(=O)c1c(NC(=O)COC(=O)Cn2cnc3ccccc32)sc2c1CCC(C)C2 (stereo unspecified)	EP2 modulator 62 | EP2 cAMP induct inactive
CC(NC(=O)C1CC=CCC1C(=O)O)C1CC2CCC1C2 (stereo unspecified)	none
COc1cc(C(=O)NCc2nc(-c3ccncc3)n[nH]2)cc(OC)c1OC	none (no result: INS promoter inh, S1P4 antagonist, S1P4 ag, S1P3 antag)
O=C(O)c1ccc(-c2nc(-c3cccc(C(F)(F)F)c3)cs2)cc1	EP2 modulator 70 (no result: INS promoter inh) | EP2 cAMP induct active
Cc1ccnc(SCC(=O)n2c3c(c4ccccc42)CC(C)CC3)n1 (stereo unspecified)	EP2 modulator 74 (no result: INS promoter inh, S1P3 antag) | EP2 cAMP induct active
CCOC(=O)c1c(NC(=O)CSc2nnc(C)s2)sc2c1CCC(C)C2 (stereo unspecified)	none (no result: S1P3 antag) | EP2 cAMP induct inactive
Cc1cc(C)c(N=C2CCCN2Cc2ccccc2)c(C#N)c1	EP2 modulator 78 (no result: S1P3 antag) | EP2 cAMP induct active
Cc1nc2scc(-c3ccc(Cl)cc3)c2c(=O)o1	none (no result: S1P3 antag)
S=c1[nH]nc(-c2ccccc2)n1/N=C/c1ccc(-c2ccccc2Cl)o1	EP2 modulator 78 | EP2 cAMP induct active
CN(CC(=O)Nc1ccccc1-c1ccccc1)Cc1ccccc1Cl	EP2 modulator 71 (no result: INS promoter inh) | EP2 cAMP induct active
CCOC(=O)c1c(NC(=O)Cn2nnc3ccccc32)sc2c1CCC(C)C2 (stereo unspecified)	none (no result: INS promoter inh) | EP2 cAMP induct inactive
C/C(Cl)=C/Cn1c(SC(C)C)nc2c1c(=O)[nH]c(=O)n2C	EP2 modulator 65 (no result: INS promoter inh) | EP2 cAMP induct inactive
CCCC1=C(C(=O)OCC)C(c2cccs2)C(C#N)=C(N)O1 (stereo unspecified)	EP2 modulator 63 (no result: S1P3 antag) | EP2 cAMP induct inactive
COc1cccc(CNC(=O)C2CCCN(c3ncccn3)C2)c1 (stereo unspecified)	none (no result: INS promoter inh, S1P4 antagonist, S1P4 ag, S1P3 antag)
O=C(CSCc1cccc(Cl)c1)Nc1ccccc1-c1ccccc1	EP2 modulator 67 | EP2 cAMP induct active
CCCOc1ccccc1Cn1c(=O)oc2ccc(C)cc21	EP2 modulator 84 (no result: S1P3 antag) | EP2 cAMP induct active
COc1ccc(-n2c(SCC(=O)Nc3c(C)cc(C)cc3C)nnc2-c2ccncc2)cc1	none (no result: INS promoter inh, S1P4 antagonist, S1P4 ag, S1P3 antag)
CC(C)(C)c1cc(C(F)(F)F)c(C#N)c(=O)[nH]1	none (no result: S1P3 antag)
